# Source: PubChem BioAssay
# ELG1 repair inh = blocks ELG1-dependent DNA repair in HEK293T cells. HEK293T ELG1-luciferase reporter, luminescence, 16 h; DNA damage induced by 5-fluorouridine. Potency, µM (top dose mostly 46.1 µM), inactives show at the top dose activity change, negative = inhibition, most hits filed as inhibitors. hit rate 2.3% among 330,000; also: % is scaled to controls: 0 for no effect and ±100 for the full control effect; nearly all actives have a fitted effect of over 55% in size
#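 HEK293T cells expressing luciferase-tagged ELG1 (2,000/well) received 5-Fluorouridine plus compound or DMSO for 16 hr at 37 °C. Luciferase was read by ONE-Glo luminescence after 30 min at room temperature.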
# NPC1 promoter act = NPC1 promoter activation | Potency, µM (titrated, usually from 9.22 µM), without a hit: at the highest dose activation, actives largely listed as activators | hit rate 2.4% among 320,000 | Huh7 NPC1 promoter luciferase reporter, 24 h; also: % of control where 0% means no effect; nearly all actives have a fitted effect of over 60% in size
#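 Stably transfected Huh7 (NPC1 promoter→luciferase), 1500 cells/well in Opti-MEM + 10% FBS, 2 h settle, then compound 24 h at 37 °C. Luminescence after 10 min with Amplite reagent.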
# FLuc modulator = firefly luciferase modulation, counter-screen for miR-21 project; P08659; purified FLuc, Km substrates, luminescence inhibition; Potency, µM (titrated, usually from 57.5 µM), inactives show at the top dose activity change, negative = inhibition, actives largely listed as inhibitors; hit rate 6.9% among 360,000; AID 588342;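 also: plate controls were vehicle for no effect and reference inhibitor for full effect; nearly all actives have a fitted effect of over 55% in size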
# Target sequence (P08659 whole entry, looked up): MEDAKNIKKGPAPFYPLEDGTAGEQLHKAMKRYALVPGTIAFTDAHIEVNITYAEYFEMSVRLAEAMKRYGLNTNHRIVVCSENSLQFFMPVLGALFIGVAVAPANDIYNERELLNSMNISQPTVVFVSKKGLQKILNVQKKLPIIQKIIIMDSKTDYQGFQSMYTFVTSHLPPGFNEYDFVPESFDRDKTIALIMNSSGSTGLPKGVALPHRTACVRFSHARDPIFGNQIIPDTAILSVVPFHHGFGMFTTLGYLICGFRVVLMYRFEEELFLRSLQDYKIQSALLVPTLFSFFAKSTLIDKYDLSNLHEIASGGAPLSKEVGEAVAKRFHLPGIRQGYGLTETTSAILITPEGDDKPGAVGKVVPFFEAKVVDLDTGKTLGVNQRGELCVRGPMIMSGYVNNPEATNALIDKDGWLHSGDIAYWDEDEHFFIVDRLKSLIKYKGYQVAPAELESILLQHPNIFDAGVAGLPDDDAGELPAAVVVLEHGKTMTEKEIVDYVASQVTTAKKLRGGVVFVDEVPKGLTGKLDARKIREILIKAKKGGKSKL
#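 Purified P. pyralis luciferase, 10 nM final, with Km-level 10 uM D-luciferin and 10 uM ATP in 50 mM Tris acetate pH 7.5, 10 mM Mg acetate, 0.01% Tween-20, 0.05% BSA; 6-point qHTS titration about 60 µM downward; luminescence read.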
# SMN2 splice enh = increases expression of the SMN2 splice variant | HEK293 SMN2-luciferase splicing reporter, luminescence, 30-36 h | Potency, µM (highest dose often 46.1 µM), inactives show at the highest dose activity change, positive = activation, actives largely listed as activators | hit rate 2.8% among 210,000 | AID 1458; also: % of control where 0% means no effect; nearly all actives have a fitted effect of over 55% in size
#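 HEK293 cells carry an SMN2 […]–luciferase reporter in which exon 7 inclusion puts luciferase in frame. Cells were plated 10-12 h before compound addition, then incubated 30-36 h at 37C. ONE-Glo luminescence was read; sodium butyrate at 4.5 mM final served as control.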
# ELG1 genotox = inducers of genotoxicity in HEK293T ELG1-luciferase cells; Potency, µM (highest dose often 46 µM), for the others: top-dose activity change, positive = activation, usual class: activators; hit rate 1.3% among 330,000; HEK293T ELG1-luciferase reporter, luminescence, 16 h; also: % of control where 0% means no effect; nearly all actives have a fitted effect of over 60% in size
#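 16 hr compound incubation (37 °C, 5% CO2) of HEK293T cells carrying luciferase-tagged ELG1; luciferase then measured by ONE-Glo luminescence after 30 min at RT.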
# Rab9 promoter act = activators of Rab9 promoter | Huh7 Rab9 promoter-luciferase reporter, luminescence, 24 h | Potency, µM (titrated, usually from 9.22 µM), inactives show at the highest dose activation, negative = inhibition, actives largely listed as activators | hit rate 2.8% among 320,000 | AID 485297; also: % of control where 0% means no effect; nearly all actives have a fitted effect of over 60% in size
#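 Using Huh7 cells stably transfected with Rab9 promoter–luciferase, compounds were incubated 24 h at 37 °C, 5% CO2; luciferase luminescence was read 10 min after reagent addition.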
# * marks the source's active call; other numbers are inactive results; ? = inconclusive; . = no result given; [ ] = remark or other dose. Most compounds without a hit are left out; they make up all but 9.3% or so of the library. Calls follow the shape of the dose curve; as a rule, active = well fitted curve in the direction sought with a large enough effect; inconclusive = small, poorly fitted or top-dose-only effect, or another doubt; inactive = no such curve, though single readings can be large; an effect the other way counts as inactive or inconclusive. Potency is read from the fitted curve at half-maximal effect.
SMILES,ELG1 repair inh,NPC1 promoter act,FLuc modulator,SMN2 splice enh,ELG1 genotox,Rab9 promoter act
COc1cc2c(cc1NC(=O)COC(=O)Cn1cnc3ccccc31)oc1ccccc12,?,28.2%,19µM*,23.6%,23.1µM*,?
COc1cnc(-c2ccccn2)[nH]c1=O,?,-0.1%,-1.8%,-74.5%,5.0%,4.3%
O=C(NCc1ccc(-n2cccc2)cc1)c1cccc(F)c1,-6.3%,0.0%,-3.4%,-9.8%,-1.7%,15.7%
O=C(COc1ccccc1Cl)c1ccc2c(c1)CCCC2,?,?,10.7µM*,14.1µM*,?,3.55µM*
Cc1ccc(Oc2c(C(F)(F)F)oc3c(CN4CCC(C)CC4)c(O)ccc3c2=O)cc1,.,.,0.9%,1.1%,.,.
O=[N+]([O-])c1ccc(/C=N/Nc2nc(N3CCOCC3)nc(N3CCOCC3)n2)cc1,?,-3.2%,0.6%,2.5%,-5.9%,-4.6%
CCC1(C)Cc2c(sc3nn[nH]c(=O)c23)CO1 (stereo unspecified),3.1%,-3.1%,-1.2%,?,-0.3%,-3.9%
COc1ccc(NC(=O)c2[nH]ncc2[N+](=O)[O-])cc1,28.4%,-25.4%,?,-19.3%,15.8%,21.1%
Cc1ccc(O)c(/C=N/NC(=O)c2[nH]ncc2Br)c1,?,?,4.26µM*,0.0%[1.84 µM],16.4µM*,?
CCc1nnc2c(NCc3ccccc3)nc3ccccc3n12,.,.,-0.9%,-3.5%,.,.
COc1ccc(-c2onc(C)c2-c2ccc(C(=O)OC(C)C)o2)c(O)c1,23.1µM*,1.9%,?,-16.1%,-20.8%,-0.6%
COc1cc(/C=C2\NC(=S)NC2=O)ccc1OCc1cccc(C(=O)O)c1,?,18.7%,0.379µM*,.,20.6µM*,17.4%
Cn1ncc(Br)c1C(=O)OCC(=O)Nc1nc(-c2ccccc2)cs1,?,21.6%,-6.0%,14.1µM*,0.7%,-1.2%
c1ccc(CNc2nc(-c3cccnc3)nc3ccccc23)cc1,?,-3.6%,2.2%,.,-1.7%,2.5%
O=C(Nc1nc(-c2ccc(F)c(F)c2)cs1)c1ccc(OCC2CCCO2)cc1 (stereo unspecified),?,-28.1%,-25.9%,.,-2.1%,-34.3%
CCOc1ccc(CCNC(=O)c2ccc3c(=O)n4c(nc3c2)CCCCC4)cc1,16.4µM*,-2.6%,-10.7%,.,-13.9%,-1.3%
COc1ccc(/C=C2\CCc3ccccc3C2=O)cc1O,?,-1.5%,0.338µM*,.,3.66µM*,3.0%
COc1ccc(Nc2nnc(SCC(=O)N3CCCC3)s2)cc1,16.5%,11.3%,16.9µM*,8.1%,0.2%,1.3%
COc1ccc(C(=O)NCCc2nnc3ccc(SCC(=O)Nc4ccccc4)nn23)cc1,?,1.58µM*,3.01µM*,.,?,2.82µM*
Cc1cc(NC(=O)NCc2ccccc2)c(=O)n(Cc2ccccc2F)c1,?,10.7%,5.36µM*,.,13.9%,19.8%
CC(C)c1cccc(C(C)C)c1NC(=O)COC(=O)[C@H](C)NC(N)=O,23.8%,2.3%,-3.1%,16.6%,0.7%,13.9%
Cc1ccc(CNC(=O)c2cc3c(C)nc4ccccc4c3o2)cc1,14.6µM*,-8.1%,3.2%,-94.4%,?,-17.4%
O=C(Nc1cccnc1)c1cnn2c1NC(=C1CC1)C=C2C(F)F,.,.,-0.7%,.,.,.
COC1C=CO[C@@]2(C)Oc3c(C)c(O)c4c(O)c(c(C=NN5CCN(C)CC5)c(O)c4c3C2=O)NC(=O)/C(C)=C\C=CC(C)C(O)[C@@H](C)C(O)C(C)[C@H](OC(C)=O)C1C (stereo partly specified),.,.,.,-18.7%,.,.
Cc1c(Cl)cccc1NS(=O)(=O)c1ccc2c(c1)C1C=CCC1C(c1ccc(C(=O)O)cc1)N2 (stereo unspecified),8.8%,-2.9%,?,.,0.1%,0.1%
CN(C)c1ccc(C(=O)OCC(=O)N2CCCCCC2)cc1,?,?,?,21.9%,10.8%,3.55µM*
CC(=O)N/N=C/c1c(C)[nH]n(-c2ccccc2)c1=O,-4.4%,-1.8%,-2.7%,-23.0%,-3.0%,4.6%
CC(C)N(Cc1ccccc1)C(=O)c1cc2ccc3cccnc3c2[nH]1,.,.,19µM*,.,.,.
CCSc1nnc(-c2ccc(OC)cc2)o1,?,2.82µM*,7.57µM*,11.2µM*,7.08µM*,2.82µM*
